This passage reports Potency and activity, negative = inhibition results from PubChem BioAssay AID1030 (National Center for Advancing Translational Sciences (NCATS), 2008).

About 16,000 (7.3%) of roughly 220,000 compounds were called active. Where a call stands in place of a potency, no number is given. About 25% were inconclusive and are not listed. For the sample, actives were picked, then their nearest neighbours and some compounds at random. Unmarked numbers belong to inactive results. The call rests on the fitted dose curve; in most records, active means well fitted inhibition curve with a large enough effect (not every such curve was filed as active); inconclusive means small, poorly fitted or top-dose-only effect, or another doubt; inactive means no such curve, though single readings can be large or run the other way.
Potency means the concentration at half of the fitted maximal effect.

Sequence of Aldehyde dehydrogenase 1A1 (Homo sapiens) (P00352 whole entry, looked up): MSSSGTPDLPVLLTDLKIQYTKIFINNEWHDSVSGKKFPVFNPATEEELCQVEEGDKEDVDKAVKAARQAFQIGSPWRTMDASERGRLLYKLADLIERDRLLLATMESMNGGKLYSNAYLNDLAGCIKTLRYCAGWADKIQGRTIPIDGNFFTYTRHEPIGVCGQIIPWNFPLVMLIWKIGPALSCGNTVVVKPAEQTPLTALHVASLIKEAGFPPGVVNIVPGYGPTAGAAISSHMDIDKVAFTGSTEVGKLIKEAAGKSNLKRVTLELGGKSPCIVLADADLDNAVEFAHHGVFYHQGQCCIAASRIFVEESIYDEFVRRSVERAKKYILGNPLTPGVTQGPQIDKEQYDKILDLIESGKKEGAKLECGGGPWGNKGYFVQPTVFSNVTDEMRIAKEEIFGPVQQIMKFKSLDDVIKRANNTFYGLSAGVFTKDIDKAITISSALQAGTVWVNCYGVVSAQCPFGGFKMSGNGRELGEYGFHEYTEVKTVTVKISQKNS

The assay addresses Aldehyde dehydrogenase 1A1 (Homo sapiens) (UniProt P00352). The assay can be described thus: qHTS Assay for Inhibitors of Aldehyde Dehydrogenase 1 (ALDH1A1). The conditions noted are these: Purified ALDH1A1, NADH fluorescence, propionaldehyde substrate; series mostly up to 75.3 µM.
For `Cc1nn(CCOc2ccc(Br)cc2)c(C)c1[N+](=O)[O-]`, the Potency entry is “inactive”.
The same measure, in the same setting: to `CC(O)c1cccc(NC(=O)Cc2cccc3ccccc23)c1` (centres undefined) belongs “inactive”.
With `CCOC(=O)CN(C)S(=O)(=O)c1ccc(-c2cc(C(=O)OC)sc2C(F)(F)F)cc1`, the Potency is 5.97 µM (active).
As for `CCn1c2ccccc2c2cc(NC(=O)COC(=O)c3ccccc3Br)ccc21`, the Potency entry was “inactive”.
On to `COC(=O)CC1c2ccccc2C(Cc2ccc(OC)cc2)=C(C)N1C(=O)OC` (centres undefined), for which the activity, negative = inhibition was -1.14% [at 13.5 µM].
In the case of `CC(=O)c1ccc(-c2nnc(CCC(=O)N(C)Cc3cnc4ccccn34)o2)s1`, the Potency result is “inactive”.
Regarding `COc1ccc(C(CC(=O)O)NC(=O)Cc2ccccc2)cc1` (centres undefined), the Potency result was “inactive”.
With `CCOc1ccccc1/C=c1\sc2nc(-c3ccco3)nn2c1=O`, the Potency was 28.2 µM (active).
With `CC1=NNC(=O)C1CCC(=O)N/N=C\c1cccc(Cl)c1` (centres undefined), the Potency entry is “inactive”.
On to `CCN(CC)P(=O)(/C(Cl)=C\Nc1c(C)n(C)n(-c2ccccc2)c1=O)N(CC)CC`, for which the Potency is 17.8 µM (active).
Regarding `O=C(Nc1ccccc1)c1nnsc1S(=O)(=O)c1ccc(Cl)cc1`, the Potency is 2.24 µM (active).
For `S=c1[nH]nc(COc2ccccc2)n1-c1ccccc1`, the Potency result is “inactive”.
Consider `O=c1c(Cl)c(NCc2ccc(F)cc2Cl)cnn1C12CC3CC(CC(C3)C1)C2`, for which the Potency is 15.8 µM (active).
As to `O=C(c1ccc(CN2CCOCC2)cc1)N1CCN(c2ccccc2F)CC1`, the Potency result was “inactive”.
`COc1ccc(N2C(=O)C(CC(=O)Nc3ccccc3)N(Cc3ccc(OC)c(OC)c3)C2=O)cc1` (centres undefined): the Potency result was “inactive”.
As for `O=C(CSc1nnc2ccccn12)c1ccccc1`, the Potency is 10 µM (active).
In the case of `Cc1ccc(-c2cc(C(=O)NN)n[nH]2)o1`, the Potency result is “inactive”.
As to `Cn1nc(C(C)(C)C)c(NC(=O)c2sccc2Cl)c1C(C)(C)C`, the Potency entry is “inactive”.
Regarding `O=C1COc2ccc(C(=O)COC(=O)c3cccnc3Cl)cc2N1`, the Potency result is “inactive”.
As to `O=C(c1cccc(F)c1)N1CCN(c2ccc([N+](=O)[O-])c(N3CCCCC3)c2)CC1`, the Potency is 8.91 µM (active).
Turning to `Cc1cc(C(=O)OCC(=O)c2c(N)n(C)c(=O)n(C)c2=O)c(C)o1`, the Potency entry is “inactive”.
Turning to `Cc1ccc(C(=O)N2CCCC(c3ccccc3)=N2)cc1`, the Potency entry was “inactive”.
With `CC(=O)NCCc1nc2cc(NC(=O)c3ccccc3)ccc2n1C`, the Potency entry is “inactive”.
In the case of `CCOC(=O)c1cc2ccccc2nc1C`, the Potency entry is “inactive”.
With `CCn1c(=S)[nH]c2sc3c(c2c1=O)CCCCC3`, the Potency is 22.4 µM (active).
Still for that read-out and setting: to `COC(=O)c1ccc(CN2CCC(CO)(Cc3ccc(OC)cc3)CC2)cc1` belongs “inactive”; to `CC(=O)Nc1ccc(/C=N/NC(=O)c2cccs2)cc1`, “inactive”; to `CN1C(=O)/C(=C\c2cc(Br)cs2)c2ccccc21`, “inactive”.
Consider `O=C(Nc1ccncc1)c1cc2ccccc2o1`, for which the Potency entry is “inactive”.
For the molecule `Nc1c(C(=O)NCc2ccccc2)nnn1Cc1cccc(Cl)c1`, the Potency result was “inactive”.
For the molecule `Cc1ccc(-c2csc(NC(=O)Cn3[nH]c(=O)c4ccccc4c3=O)n2)cc1`, the Potency result was “inactive”.
Same read-out and setting: the entry for `N#Cc1c(C(F)(F)F)cc(-c2ccc(Cl)cc2)nc1SCC(=O)O` is “inactive”.
On the same count and under the same terms, the entry for `C=CCOc1c(CNn2cn[nH]c2=S)cccc1OC` is “inactive”; for `CCc1cc(CNC(=O)CC2C(=O)NCCN2CC2CCCCC2)on1` (centres undefined) it is “inactive”; for `CCOC(=O)c1ccc(NC(=S)Nc2cc(C)cc(C)n2)cc1` it is “inactive”.
Regarding `COc1cccc(-n2c(SCC(=O)NC3CCCCC3)nc3n[nH]c(C)c3c2=N)c1`, the Potency was 20 µM (active).
`COc1ccc(S(=O)(=O)NC(C)C(=O)Nc2cccc([N+](=O)[O-])c2)cc1` (centres undefined): the Potency result is “inactive”.
Still for that read-out and setting: to `CCc1nnc(NC(=O)Cc2cccs2)s1` belongs “inactive”.
On the same count and under the same terms, to `Cn1c(SCc2c(F)cccc2Cl)nnc1-c1cnccn1` belongs 12.6 µM (active).
Turning to `O=c1c2cc3c(=O)n(CC4CCCO4)c(=O)c3cc2c(=O)n1CC1CCCO1` (centres undefined), the Potency is 0.316 µM (active).
As for `Cc1cccc(OCC(=O)Nc2ccccc2F)c1`, the Potency result is “inactive”.
Still for that read-out and setting: to `Cc1ccc(-c2csc(-c3cc(C)on3)n2)cc1` belongs “inactive”; to `CC(C)(C)c1nc2ccccc2c(=O)n1N1C(=O)c2ccccc2C1=O`, “inactive”; to `O=C(CN1CCN(c2ccc(Cl)cc2)CC1)N1CCCC1`, “inactive”.
In the case of `O=C(Nc1ccncc1)c1ccccc1[N+](=O)[O-]`, the Potency entry was “inactive”.
On the same count and under the same terms, to `CC(=O)Oc1ccc(C)cc1N1C(=O)c2ccc(C(=O)O)cc2C1=O` belongs “inactive”; to `CC(C)(C)NC(=O)c1cc(NC(=O)c2ccco2)cc(NC(=O)c2ccco2)c1`, “inactive”; to `COc1ccc(-n2c(SCC(=O)OC(C)C)nnc2-c2ccccn2)cc1`, “inactive”.
Consider `Fc1ccc(N2CCN(Cc3cnc(Oc4ccc(Br)cc4)s3)CC2)cc1`, for which the Potency result was “inactive”.
Same read-out and setting: the figure for `O=C(CN1C(=O)COc2ccccc21)Nc1ccc(F)cc1` is 22.4 µM (active).
`Cc1c(/C=N\NC(=O)c2cc3ccccc3o2)c2ccccc2n1C`: the Potency result is “inactive”.
Same read-out and setting: to `O=C(CCc1ccccc1)NNc1ccc(F)cc1` belongs “inactive”.
With `CN(C)C(CNC(=O)Cc1ccc([N+](=O)[O-])cc1)c1ccccc1` (centres undefined), the Potency entry was “inactive”.
`O=C(CCCNS(=O)(=O)c1cccc2nsnc12)NCCN1CCN(c2ccccc2F)CC1`: the Potency entry was “inactive”.
Turning to `O=C(c1ccco1)N1CCN(C(=O)C2c3ccccc3Oc3ccccc32)CC1`, the Potency was 8.91 µM (active).
In the case of `OCCC1CN(Cc2cccn2-c2nccs2)CCN1CCc1ccccc1` (centres undefined), the Potency entry is “inactive”.
As for `Cc1nc2ccccc2n1CC(=O)N/N=C/c1cccnc1`, the Potency entry was “inactive”.
As for `Cc1cccc(-n2cc(CN3CCN(C(=O)c4ncn[nH]4)CC3)c(-c3cccc(F)c3)n2)c1`, the Potency result is “inactive”.
The same measure, in the same setting: to `CCCCC/C=C\C/C=C\C/C=C\CCCCCCC(N)=O` belongs “inactive”; to `CN(CCOc1ccc(Br)cc1)CC(=O)Nc1cccc(S(=O)(=O)NC2=NCCC2)c1`, “inactive”; to `O=C(NNC(=S)NCc1ccccc1)c1ccc(OC(F)F)cc1`, “inactive”.
For `Cc1ccc(NC(=O)c2ccc(Oc3ncccn3)cc2)cc1`, the Potency result was “inactive”.
With `O=C(Nc1ccnc(-c2ccncc2)n1)c1cccs1`, the Potency result is “inactive”.
On to `O=C1CCC(=O)N1c1ccc(NCCc2ccccc2F)c([N+](=O)[O-])c1`, for which the Potency result was “inactive”.
On the same count and under the same terms, the entry for `CCN(CC)CCCSc1nc2ccccc2s1` is “inactive”.
On to `COC(=O)c1ccc(/C=N/OCC(=O)Nc2cc(F)ccc2F)cc1`, for which the Potency entry is “inactive”.
As to `O=c1c2ccccc2nc(CSc2nnnn2-c2ccccc2)n1-c1ccccc1`, the Potency result is “inactive”.
On the same count and under the same terms, to `CC(N=Cc1nc(-c2ccccc2)oc1O)c1ccccc1` (centres undefined) belongs “inactive”.
In the case of `Cc1cccc(C)c1NC(=O)c1ccc(CN2CCc3ccccc3C2)cc1`, the Potency entry is “inactive”.
For the molecule `COc1cc2sc(C)nc2cc1C`, the Potency result was “inactive”.
On to `CC(=O)Nc1cccc(C(=O)Nc2nc(C)cs2)c1`, for which the Potency entry is “inactive”.
Turning to `COc1cc(/C=C2/C(=O)ON=C2C)ccc1OCc1ccccc1F`, the Potency entry is “inactive”.
As to `CC1CC(C)CN(S(=O)(=O)c2ccc(C(=O)NN3CCOCC3)cc2)C1` (centres undefined), the Potency result was “inactive”.
With `O=C1OC(/C=C/c2ccccc2)=NC/1=C/c1ccco1`, the Potency is 11.2 µM (active).
Take `Oc1c(CN2CCN(c3ccc(F)cc3)CC2)cc(Cl)c2cccnc12`: the Potency result is “inactive”.
On to `COc1ccc(OC)c(C(=O)c2coc3ccc(OC)cc23)c1`, for which the Potency was 14.1 µM (active).
In the case of `COc1ccc(N2CCN(c3ccc([N+](=O)[O-])cc3Cl)CC2)cc1`, the Potency result is “inactive”.
Turning to `Nc1nc(O)c(CC(=O)O)s1`, the Potency entry is “inactive”.
In the case of `CSc1nsc(SC)c1NC(=O)OC1CCCCC1`, the Potency is 20 µM (active).
As to `Cc1nc2ccccn2c1C(=O)NN=C1CCN(C)CC1`, the Potency is 20 µM (active).
For `CC1CN(Cc2nc3c(c(=O)n(C)c(=O)n3C)n2Cc2cccc(Cl)c2)CC(C)O1` (centres undefined), the Potency result is “inactive”.
As for `CCCCCCCC/C=C\CCCCCCCC(=O)NCC(=O)O`, the Potency entry is “inactive”.
On to `CN(c1ccccc1)S(=O)(=O)c1ccc(Cl)c(C(=O)OCC(=O)N2CCOCC2)c1`, for which the Potency entry is “inactive”.
As for `CCCCOc1ccc(N(CC(=O)NC(C)C)C(=O)CCC(=O)Nc2ccccn2)cc1`, the Potency entry was “inactive”.
As to `Cn1c(=O)c2c(nc(N/N=C/c3cccs3)n2Cc2ccc(Br)cc2)n(C)c1=O`, the Potency entry is “inactive”.
Turning to `N#C/C(=C(\O)C(F)(F)F)c1nnc2n1CCCCC2`, the Potency is 4.47 µM (active).
For `Cc1nn(Cc2ccc(Cl)cc2)c(Cl)c1/C=N/NC(=O)c1cccnc1`, the Potency entry was “inactive”.
Same read-out and setting: to `COCC1CCCN(Cc2cn[nH]c2-c2cc3ccccc3o2)C1` (centres undefined) belongs “inactive”; to `O=[N+]([O-])c1cc(Br)c(O)c(/C=N/Nc2nc3ccccc3s2)c1`, “inactive”; to `COc1cc(C)c(Cl)cc1S(=O)(=O)n1ccnc1`, “inactive”.
In the case of `COc1ccc(C/C(N)=N/OC(=O)c2ccco2)cc1OC`, the Potency entry was “inactive”.
Still for that read-out and setting: to `CCc1nc(C)cn1S(=O)(=O)c1cc(OC)c(C)cc1C` belongs “inactive”.
Regarding `C/C(=N/N1CCN(Cc2cccc3ccccc23)CC1)c1cccnc1`, the Potency entry is “inactive”.
Take `Oc1ccccc1N1CCN(C(=S)NCc2ccccc2)CC1`: the Potency entry was “inactive”.
As for `COc1ccc(C(CCN(Cc2ccc(OC)c(OC)c2)C(=O)CCl)c2ccccc2)cc1` (centres undefined), the Potency is 3.55 µM (active).
`CCCOc1ccccc1C1CC(=O)Nc2cc3c(cc21)OCO3` (centres undefined): the Potency result is “inactive”.
With `Cc1oc2cc([N+](=O)[O-])c(O)c([N+](=O)[O-])c2c1C(=O)c1ccc(Br)cc1`, the Potency entry is “inactive”.
As for `O=C(Nc1cccnc1)c1ccc(Cl)c([N+](=O)[O-])c1`, the Potency entry is “inactive”.
`O=C(/C=C/c1ccccc1Cl)Nc1ccc(S(=O)(=O)Nc2ncccn2)cc1`: the Potency entry is “inactive”.
As for `S=c1[nH]nc(-c2ccccc2)n1/N=C/c1c[nH]c2ccccc12`, the Potency entry was “inactive”.
For the molecule `COc1ccc(C(=O)NC(=S)NNC(=O)CCc2ccccc2)cc1`, the Potency was 25.1 µM (active).
On to `CCCC(c1nnnn1C(C)(C)C)N1CCN(Cc2ccccc2)CC1` (centres undefined), for which the Potency entry was “inactive”.
For the molecule `O=C(O)/C=C/C(=O)NNc1ccc([N+](=O)[O-])cc1`, the Potency was 14.1 µM (active).
Take `Cc1ccc(NC(=O)C(=O)NCc2ccc(/C=N/NC(=O)c3c(C)nc4cc(C)ccn34)o2)cc1`: the Potency result is “inactive”.
With `Cc1nn(Cc2ccc(F)cc2)c(C)c1NC(=O)c1cccnc1Cl`, the Potency entry is “inactive”.
As to `COc1ccc(S(=O)(=O)N2CCCCCC2)cc1C(=O)OCC(=O)Nc1cc(C)on1`, the Potency entry was “inactive”.
On to `O=C(COC(=O)CC1CC2CCC1C2)NC(=O)NC1CCCC1` (centres undefined), for which the Potency entry was “inactive”.
As for `CCCN(CCC)c1ccc(C(O)c2nnc(-c3ccccc3)o2)cc1` (centres undefined), the Potency result is “inactive”.
With `CCNS(=O)(=O)c1ccc(NC(=O)Nc2cccc(OC)c2)cc1`, the Potency entry is “inactive”.
